# Source: PubChem BioAssay (NCATS)
# Assay: qHTS profiling of the MIPE4 collection as inhibitors of Plasmodium falciparum (DD2) proliferation (AID 743345)
# Conditions: P. falciparum Dd2 in erythrocytes, SYBR Green DNA, 72 h; at 28.5 µM (top of the series) unless noted
# Summary of the method: (§1)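 Erythrocytes infected with P. falciparum (0.3% parasitemia, 2.5% hematocrit) incubated with compounds 72 h at 37 C, 5% CO2. Lysis with saponin/Triton buffer containing SYBR Green I, overnight at room temperature in the dark; DNA fluorescence (485/535 nm) normalised to 0.29 uM artemisinin and DMSO.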
row,SMILES,"parasite growth remaining, % of DMSO control (lower = more inhibition)"
1,CC1=C(C(=O)OC(C)C)C(c2cccc([N+](=O)[O-])c2)C(C(=O)OC2CN(C(c3ccccc3)c3ccccc3)C2)=C(N)N1 (stereo not drawn),7.73%
2,CN1CCN(CCCN2c3ccccc3Sc3ccc(S(=O)(=O)N(C)C)cc32)CC1,44% [at 9.64 µM]
3,CC[C@@H](CO)NCCN[C@@H](CC)CO,106%
4,Cc1cccc(C)c1NC(=O)CN1CCN(CCCC(c2ccc(F)cc2)c2ccc(F)cc2)CC1,52.4%

# Assay: qHTS profiling of the MIPE4 collection as inhibitors of Plasmodium falciparum (DD2) proliferation (Rep 2) (AID 743346)
# Conditions: P. falciparum Dd2 in erythrocytes, SYBR Green DNA, 72 h; at 28.5 µM (top of the series) unless noted
# Summary of the method: as §1
row,SMILES,"parasite growth, % of control (lower = inhibition)"
1,CC1=C(C(=O)OC(C)C)C(c2cccc([N+](=O)[O-])c2)C(C(=O)OC2CN(C(c3ccccc3)c3ccccc3)C2)=C(N)N1 (stereo not drawn),24.4%
2,CN1CCN(CCCN2c3ccccc3Sc3ccc(S(=O)(=O)N(C)C)cc32)CC1,48.8% [at 9.64 µM]
3,CC[C@@H](CO)NCCN[C@@H](CC)CO,68.5%
4,Cc1cccc(C)c1NC(=O)CN1CCN(CCCC(c2ccc(F)cc2)c2ccc(F)cc2)CC1,19.6%
